Assay results from PubChem BioAssay (NCI).
The panel holds about 83,000 compounds, 20% with a hit somewhere; the sample as a whole holds those more often.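 Assay: single dose, 48 h. Readout: percent growth (0 = no net growth; negative = cell death). Active: <10.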 Active and inactive are the calls of the source.

Experiments:
Assay in all cases: NCI-60 one-dose screen, 48 h (100 = growth as untreated, 0 = no growth, -100 = all killed)
Conditions in all cases: 10 µM unless noted
[1] = test system: NCI-H23 lung
[2] = test system: NCI-H226 lung
[3] = test system: HOP-62 NSCLC
[4] = test system: NCI-H460 lung
[5] = test system: HOP-92 NSCLC
[6] = test system: NCI-H522 lung
[7] = test system: A549/ATCC NSCLC
[8] = test system: COLO 205 colon
[9] = test system: DU-145 prostate
[10] = test system: K-562 leukemia
[11] = test system: MDA-MB-231 breast
[12] = test system: SF-268 CNS
[13] = test system: SF-295 CNS
[14] = test system: SF-539 CNS
[15] = test system: UACC-257 melanoma
[16] = test system: NCI-H322M lung
[17] = test system: 786-0 renal
[18] = test system: RXF 393 renal
[19] = test system: M14 melanoma
[20] = test system: MALME-3M melanoma

Measured: growth

CCCCCCCCCCCCCCCc1ccc(C(=O)C[n+]2ccccc2)cc1
active: [1] -62% | [2] -6.49% | [3] -99% | [4] -80.6% | [5] -87.1% | [6] -90.2% | [7] -95% | [8] -90.5% | [9] -97.6% | [10] -81.6% | [11] -53.8% | [12] -87% | [13] -74.8% | [14] -98.4% | [15] -76.3%

OC(CSc1ccccc1)CN1CCN(c2ccc(Cl)cc2)CC1 (stereo unspecified)
inactive: [1] 107% | [16] 110% | [3] 98.3% | [4] 109% | [5] 63.8% | [6] 90.3% | [7] 98.4% | [17] 95.3% | [8] 107% | [9] 110% | [10] 78.3% | [11] 94.7% | [18] 95.7% | [12] 103% | [13] 94.3% | [14] 96.8% | [15] 101% | [19] 100%

CSc1nc(C)c(C(=O)CCN2CCN(c3ccccn3)CC2)s1
inactive: [1] 106% | [16] 107% | [4] 106% | [7] 102% | [17] 101% | [9] 102% | [10] 93.6% | [20] 102% | [11] 101% | [18] 100% | [12] 102% | [13] 102% | [14] 99% | [15] 99.7% | [19] 99.9%
active: [6] -64.2%

CCCCCCCCCCCC[N+]1(CCCCCCCCCCCC)CCCC(C)C1 (stereo unspecified)
active: [1] -91.9% | [16] -85.9% | [3] -96.3% | [4] -90.7% | [5] -86.5% | [6] -90.1% | [7] -98.6% | [17] -98.4% | [8] -98.8% | [9] -83.8% | [10] -79.1% | [20] -75.1% | [11] -82.6% | [12] -87.7% | [13] -77.1% | [14] -99.6% | [15] -96.2% | [19] -97.3%

O=C(Nc1cccc(C(F)(F)F)c1)Oc1ccc(Cl)c2cccnc12
inactive: [16] 101% | [3] 76.8% | [4] 10.4% | [17] 88% | [8] 89.6% | [9] 39.6% | [10] 16.2% | [11] 22.7% | [18] 68.6% | [12] 15.1% | [14] 50.9% | [19] 24.9%
active: [1] 8.91% | [6] -77.1% | [7] -1.52% | [20] -2.66% | [13] 4.11% | [15] -60%

COc1cccc2c1C(=O)c1c(O)c3c(c(O)c1C2=O)C[C@@](O)(C(=O)CO)C[C@@H]3OC1CC(OC(C)=O)C(OC(C)=O)C(C)O1 (stereo partly specified)
active: [2] -73.3% | [16] -12.8% | [3] -25.6% | [4] -56.2% | [5] -28.9% | [6] -34% | [7] -44.6% | [17] -17.3% | [8] -6.8% | [9] -50.9% | [10] -34.2% | [20] -83% | [11] 9.19% | [18] -31.3% | [12] -22.3% | [13] -30.2% | [14] -34.4% | [15] -27.7% | [19] -12.5%

COc1ccc2nc3cc(Cl)ccc3c(NCCCCCN3CCCCC3)c2c1
inactive: [13] 43.2%
active: [1] -49.1% | [16] -34% | [3] -31.6% | [4] -62.9% | [5] -56.4% | [6] -71.6% | [7] -33.1% | [17] -73.4% | [8] -89.4% | [9] -3.46% | [10] -13.9% | [20] -84.7% | [18] -72.1% | [12] -36.4% | [14] -89.7% | [15] -74.8% | [19] -81.9%

Cc1cc2nc(CC(=O)c3ccncc3)c(=O)[nH]c2cc1C
inactive: [1] 94.2% | [16] 95.9% | [3] 95% | [4] 95.2% | [5] 92.8% | [6] 87.6% | [7] 98.5% | [17] 87.7% | [8] 130% | [9] 100% | [10] 91.1% | [20] 109% | [18] 96.4% | [12] 94.2% | [13] 92% | [14] 60.8% | [15] 107%

O=C(c1ccccc1)C(Br)C(Br)c1ccccc1 (stereo unspecified)
active: [8] 6.72% | [10] 6.6% | [20] -3.62% | [19] 2.17%
inactive: [1] 104% | [16] 121% | [3] 103% | [4] 103% | [5] 46% | [7] 99.2% | [9] 94.7% | [11] 112% | [18] 33.6% | [12] 102% | [13] 82.4% | [14] 108% | [15] 17.3%

COc1cc(NCc2ccc3nc(N)nc(N)c3c2C)cc(OC)c1OC (tested in a mixture with another compound)
inactive: [1] 16.1% | [16] 51.9% | [3] 29.8% | [4] 14.1% | [6] 22.3% | [7] 36.9% | [17] 15.5% | [8] 40.2% | [9] 49.6% | [10] 27.9% | [20] 37.2% | [11] 61.6% | [18] 30.1% | [12] 24.1% | [13] 17.1% | [14] 25.3% | [15] 23.5% | [19] 20.9%

CCOc1ccc(C(CN2CCOCC2)C(C)=O)cc1OC (stereo unspecified)
inactive: [1] 98.9% | [16] 117% | [3] 104% | [4] 108% | [5] 102% | [7] 101% | [17] 63.7% | [10] 45.5% | [20] 84% | [11] 94.6% | [18] 85.8% | [12] 105% | [13] 102% | [14] 89.6% | [15] 90% | [19] 93.8%
active: [6] -51.6%

O=[N+]([O-])C=C(c1ccccc1)c1ccccc1
inactive: [1] 81.9% | [16] 88% | [3] 73.7% | [4] 88.4% | [5] 63.9% | [6] 72.7% | [7] 79.5% | [17] 89.2% | [8] 114% | [9] 87.7% | [10] 29.4% | [20] 80.2% | [18] 78.5% | [12] 85.7% | [13] 89.3% | [14] 88.2% | [15] 84% | [19] 79.4%

NNc1cccc([N+](=O)[O-])c1
inactive: [2] 103% | [16] 89% | [4] 108% | [5] 122% | [6] 61.4% | [7] 96.7% | [17] 86.4% | [8] 110% | [9] 104% | [20] 101% | [11] 58.9% | [18] 122% | [12] 72.6% | [13] 89.5% | [14] 100% | [15] 99%

CCN(CC)CCNC(Cc1ccccc1)c1ccc(OCc2ccccc2)cc1 (stereo unspecified)
active: [5] 6.39% | [15] -40.7% | [19] -29.6%
inactive: [2] 88.2% | [3] 92.8% | [4] 65.1% | [6] 73.6% | [7] 69.6% | [17] 57.4% | [8] 54.2% | [9] 98.5% | [10] 14.9% | [20] 88.6% | [11] 50% | [18] 63.4% | [12] 84.5% | [13] 74.5% | [14] 57%

O=C1Nc2ccc(Br)cc2C1=O
inactive: [1] 97.5% | [16] 102% | [3] 100% | [4] 102% | [5] 103% | [6] 99.8% | [17] 109% | [8] 106% | [9] 99.5% | [10] 87.2% | [20] 102% | [11] 96.7% | [18] 119% | [12] 93.6% | [13] 99.1% | [14] 98.3%

CCNc1nnnn1CC
inactive: [1] 107% | [16] 105% | [3] 110% | [4] 106% | [6] 106% | [7] 113% | [8] 109% | [9] 109% | [10] 109% | [20] 116% | [11] 103% | [18] 106% | [12] 106% | [13] 103% | [14] 103% | [15] 116% | [19] 104%

NC(=S)N/N=C\c1nccc2c(C(F)(F)F)cccc12
active: [16] 4.15% | [3] -5.75% | [4] 0.121% | [6] -30.5% | [7] 3.44% | [17] -24.7% | [10] 5.11% | [20] -10.4% | [12] 5.75% | [13] 7.98% | [14] 0.339% | [15] -23.9% | [19] -26.7%
inactive: [1] 13.4% | [8] 17.8% | [9] 12% | [11] 49.1% | [18] 16%

CN1CSC(=S)N(Cc2ccccc2)C1
active: [6] -25.6%
inactive: [1] 83.9% | [16] 102% | [3] 108% | [4] 108% | [5] 69.4% | [7] 107% | [17] 100% | [8] 113% | [9] 110% | [10] 49.9% | [20] 99.3% | [11] 90.7% | [18] 83.1% | [12] 105% | [13] 106% | [15] 84.3%
